From the supplement of paper PMC11732987, “Enantioselective OTUD7B fragment discovery through chemoproteomics screening and high-throughput optimisation” (Communications Chemistry, 2025)
A number with no mark means an inactive call.

Tests used:
Test in all cases: log2 ratio of Biotin-Ahx-Ub-VS probe labelling (fragment/DMSO); higher = less target engagement (more negative = stronger competition), active = hit call of the paper (q ≤ 0.05, log2 ratio ≤ -1)
Settings in all cases: compound concentration: 200 uM; treatment time: 3 h
ALG13 = target: T1, ALG13 (UniProt Q9NP73)
T1 sequence (whole entry): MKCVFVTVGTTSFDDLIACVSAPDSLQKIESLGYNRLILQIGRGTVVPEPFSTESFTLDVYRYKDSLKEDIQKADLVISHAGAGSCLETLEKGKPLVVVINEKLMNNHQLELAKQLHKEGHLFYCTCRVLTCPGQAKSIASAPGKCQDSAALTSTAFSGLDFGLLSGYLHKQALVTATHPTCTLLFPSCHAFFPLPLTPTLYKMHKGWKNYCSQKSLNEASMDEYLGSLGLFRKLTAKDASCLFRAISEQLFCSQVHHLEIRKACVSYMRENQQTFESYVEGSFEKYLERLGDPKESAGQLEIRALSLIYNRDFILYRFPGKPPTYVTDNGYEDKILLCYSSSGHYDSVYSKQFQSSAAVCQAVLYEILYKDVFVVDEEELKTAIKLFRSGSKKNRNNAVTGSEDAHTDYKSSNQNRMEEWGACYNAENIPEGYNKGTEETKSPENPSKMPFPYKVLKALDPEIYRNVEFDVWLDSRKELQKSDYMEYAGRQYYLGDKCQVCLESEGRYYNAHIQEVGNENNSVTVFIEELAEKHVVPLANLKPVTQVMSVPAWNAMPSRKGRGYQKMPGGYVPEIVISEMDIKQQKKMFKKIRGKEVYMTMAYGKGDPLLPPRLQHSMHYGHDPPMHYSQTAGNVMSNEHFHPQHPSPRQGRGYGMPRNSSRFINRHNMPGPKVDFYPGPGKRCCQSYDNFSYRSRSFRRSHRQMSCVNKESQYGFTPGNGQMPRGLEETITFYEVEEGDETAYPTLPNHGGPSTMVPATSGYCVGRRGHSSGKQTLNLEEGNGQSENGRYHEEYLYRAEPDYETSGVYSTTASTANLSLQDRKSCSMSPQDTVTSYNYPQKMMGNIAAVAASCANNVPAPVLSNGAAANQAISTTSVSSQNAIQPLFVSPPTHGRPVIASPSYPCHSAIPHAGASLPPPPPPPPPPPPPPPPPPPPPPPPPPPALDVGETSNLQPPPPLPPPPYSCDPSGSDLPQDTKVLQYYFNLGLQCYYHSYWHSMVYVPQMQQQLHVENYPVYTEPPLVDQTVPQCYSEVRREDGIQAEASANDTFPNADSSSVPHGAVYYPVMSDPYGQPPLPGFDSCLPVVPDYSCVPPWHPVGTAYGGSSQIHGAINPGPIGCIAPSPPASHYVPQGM
Method in brief: (§1)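 Labelling with Biotin-Ahx-Ub-VS (0.5 µM final, 1 h) followed a 3 h triplicate treatment of HEK293T lysate (495 µg per sample, Tris/CHAPS/IGEPAL buffer with protease inhibitors) with fragment at 200 µM or vehicle. Labelled DUBs were NeutrAvidin-enriched, digested with LysC and trypsin, and run by diaPASEF LC-MS/MS. The values, average log2 fragment/vehicle ratios by unpaired t-test, come from global-median-normalised Spectronaut label-free quantities. Proteins with ≥2 unique peptides were used.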

ATXN3 = ATXN3 (UniProt P54252)
Method in brief: as §1

BAP1 = target: T2, BAP1 (UniProt Q92560)
T2 sequence (whole entry): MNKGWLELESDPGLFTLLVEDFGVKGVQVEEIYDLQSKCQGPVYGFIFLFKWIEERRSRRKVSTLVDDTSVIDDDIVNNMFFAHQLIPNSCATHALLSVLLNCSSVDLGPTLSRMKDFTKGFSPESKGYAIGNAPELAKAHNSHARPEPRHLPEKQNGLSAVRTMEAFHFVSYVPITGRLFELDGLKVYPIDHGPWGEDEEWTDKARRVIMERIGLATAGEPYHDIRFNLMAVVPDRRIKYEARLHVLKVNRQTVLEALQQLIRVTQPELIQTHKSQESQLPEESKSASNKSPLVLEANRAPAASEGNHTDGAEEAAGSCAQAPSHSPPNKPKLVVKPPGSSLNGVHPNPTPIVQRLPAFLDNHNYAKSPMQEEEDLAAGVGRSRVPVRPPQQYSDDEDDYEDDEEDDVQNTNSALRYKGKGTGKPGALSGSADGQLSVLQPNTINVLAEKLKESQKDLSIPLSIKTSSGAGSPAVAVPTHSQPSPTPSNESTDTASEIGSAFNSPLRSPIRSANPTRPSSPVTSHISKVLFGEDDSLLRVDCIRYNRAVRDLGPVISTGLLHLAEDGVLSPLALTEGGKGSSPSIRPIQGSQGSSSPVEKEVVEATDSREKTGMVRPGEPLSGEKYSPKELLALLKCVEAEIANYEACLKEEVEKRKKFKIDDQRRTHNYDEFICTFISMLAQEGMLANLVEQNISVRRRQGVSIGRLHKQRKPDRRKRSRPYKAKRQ
Method in brief: as §1

EIF3F = EIF3F (UniProt O00303)
Method in brief: as §1

EIF3H = EIF3H (UniProt O15372)
Method in brief: as §1

FAM105A = target: T3, FAM105A (UniProt Q9NUU6)
T3 sequence (whole entry): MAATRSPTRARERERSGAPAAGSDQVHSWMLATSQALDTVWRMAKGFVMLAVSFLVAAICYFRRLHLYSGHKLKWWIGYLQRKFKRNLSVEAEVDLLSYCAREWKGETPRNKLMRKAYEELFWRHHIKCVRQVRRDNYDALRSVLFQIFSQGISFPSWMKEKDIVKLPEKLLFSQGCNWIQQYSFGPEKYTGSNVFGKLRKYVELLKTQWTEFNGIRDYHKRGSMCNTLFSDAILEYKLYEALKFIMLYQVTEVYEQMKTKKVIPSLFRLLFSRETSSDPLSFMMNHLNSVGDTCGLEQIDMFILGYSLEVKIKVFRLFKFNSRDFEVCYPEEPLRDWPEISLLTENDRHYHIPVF
Method in brief: as §1

OTUB1 = OTUB1 (UniProt Q96FW1)
Method in brief: as §1

OTUD4 = target: T4, OTUD4 (UniProt Q01804)
T4 sequence (whole entry): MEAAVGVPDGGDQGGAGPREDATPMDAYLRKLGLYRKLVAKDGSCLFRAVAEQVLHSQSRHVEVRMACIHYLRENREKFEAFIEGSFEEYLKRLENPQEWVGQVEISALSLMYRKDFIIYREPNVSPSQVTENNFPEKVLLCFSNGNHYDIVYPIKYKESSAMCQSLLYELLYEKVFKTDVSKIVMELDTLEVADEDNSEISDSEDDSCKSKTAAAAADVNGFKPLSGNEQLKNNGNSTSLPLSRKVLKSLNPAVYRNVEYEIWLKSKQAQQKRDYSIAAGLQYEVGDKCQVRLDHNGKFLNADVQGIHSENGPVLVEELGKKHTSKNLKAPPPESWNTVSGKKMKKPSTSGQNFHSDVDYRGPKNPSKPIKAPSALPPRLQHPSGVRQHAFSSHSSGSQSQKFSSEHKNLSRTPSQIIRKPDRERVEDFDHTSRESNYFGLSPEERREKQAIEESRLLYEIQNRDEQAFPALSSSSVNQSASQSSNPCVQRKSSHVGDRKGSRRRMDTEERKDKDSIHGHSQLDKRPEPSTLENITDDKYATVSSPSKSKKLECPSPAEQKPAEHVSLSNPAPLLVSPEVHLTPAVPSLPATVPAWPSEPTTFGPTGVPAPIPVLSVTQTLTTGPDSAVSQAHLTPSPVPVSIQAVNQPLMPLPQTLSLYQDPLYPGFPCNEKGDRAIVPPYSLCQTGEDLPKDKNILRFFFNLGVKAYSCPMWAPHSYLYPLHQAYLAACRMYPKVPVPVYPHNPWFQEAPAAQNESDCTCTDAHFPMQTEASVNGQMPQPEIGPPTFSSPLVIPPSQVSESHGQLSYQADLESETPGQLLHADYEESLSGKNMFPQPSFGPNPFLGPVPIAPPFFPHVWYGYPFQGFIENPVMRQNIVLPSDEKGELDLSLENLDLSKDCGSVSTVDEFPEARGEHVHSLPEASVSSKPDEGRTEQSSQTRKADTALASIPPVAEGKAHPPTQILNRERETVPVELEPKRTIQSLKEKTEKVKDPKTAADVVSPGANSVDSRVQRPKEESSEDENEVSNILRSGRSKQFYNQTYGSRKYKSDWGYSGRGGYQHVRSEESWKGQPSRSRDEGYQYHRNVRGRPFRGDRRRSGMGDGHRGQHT
Method in brief: as §1

OTUD5 = target: T5, OTUD5 (UniProt Q96G74)
T5 sequence (whole entry): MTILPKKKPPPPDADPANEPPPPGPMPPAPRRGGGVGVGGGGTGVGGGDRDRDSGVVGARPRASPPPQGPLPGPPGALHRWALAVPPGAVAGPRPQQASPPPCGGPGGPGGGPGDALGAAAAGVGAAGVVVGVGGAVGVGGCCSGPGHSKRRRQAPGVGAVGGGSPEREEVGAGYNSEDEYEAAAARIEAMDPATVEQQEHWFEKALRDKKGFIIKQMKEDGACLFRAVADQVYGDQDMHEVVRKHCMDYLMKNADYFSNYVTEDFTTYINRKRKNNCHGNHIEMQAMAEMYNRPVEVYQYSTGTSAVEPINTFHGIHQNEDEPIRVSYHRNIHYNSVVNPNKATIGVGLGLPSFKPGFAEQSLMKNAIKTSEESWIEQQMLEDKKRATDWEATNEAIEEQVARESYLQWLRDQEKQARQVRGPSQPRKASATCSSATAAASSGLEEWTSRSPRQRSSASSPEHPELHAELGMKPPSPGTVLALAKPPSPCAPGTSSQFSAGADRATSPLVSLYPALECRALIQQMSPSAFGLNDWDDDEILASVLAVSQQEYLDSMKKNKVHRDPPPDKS
Method in brief: as §1

EIF3F, sequence (O00303 whole entry): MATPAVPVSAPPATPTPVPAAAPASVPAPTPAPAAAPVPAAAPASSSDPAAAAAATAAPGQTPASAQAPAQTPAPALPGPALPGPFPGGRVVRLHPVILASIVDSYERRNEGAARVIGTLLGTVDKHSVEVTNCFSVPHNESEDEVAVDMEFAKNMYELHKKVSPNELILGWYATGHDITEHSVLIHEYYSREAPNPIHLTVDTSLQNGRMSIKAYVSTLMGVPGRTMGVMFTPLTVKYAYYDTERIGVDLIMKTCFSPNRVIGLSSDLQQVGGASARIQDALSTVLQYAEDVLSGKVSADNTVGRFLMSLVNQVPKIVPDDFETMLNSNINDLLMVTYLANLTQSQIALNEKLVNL
EIF3H, sequence (O15372 whole entry): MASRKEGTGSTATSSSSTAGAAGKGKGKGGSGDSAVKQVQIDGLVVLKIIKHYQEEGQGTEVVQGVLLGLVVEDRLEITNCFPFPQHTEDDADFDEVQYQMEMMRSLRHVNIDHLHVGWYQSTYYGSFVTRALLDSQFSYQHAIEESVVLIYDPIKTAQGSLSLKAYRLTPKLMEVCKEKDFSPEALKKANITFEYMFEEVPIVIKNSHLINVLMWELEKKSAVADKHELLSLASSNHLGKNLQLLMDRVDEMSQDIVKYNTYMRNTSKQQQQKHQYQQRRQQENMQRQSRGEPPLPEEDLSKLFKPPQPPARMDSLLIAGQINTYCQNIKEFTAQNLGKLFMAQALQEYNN
OTUB1, sequence (Q96FW1 whole entry): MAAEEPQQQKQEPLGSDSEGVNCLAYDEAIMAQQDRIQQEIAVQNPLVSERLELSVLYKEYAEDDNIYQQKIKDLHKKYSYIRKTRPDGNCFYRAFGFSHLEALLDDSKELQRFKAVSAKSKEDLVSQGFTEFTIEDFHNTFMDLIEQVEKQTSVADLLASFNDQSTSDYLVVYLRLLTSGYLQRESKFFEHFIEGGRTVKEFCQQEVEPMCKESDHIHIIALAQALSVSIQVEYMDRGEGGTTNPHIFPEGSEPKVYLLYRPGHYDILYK
ATXN3, sequence (P54252 whole entry): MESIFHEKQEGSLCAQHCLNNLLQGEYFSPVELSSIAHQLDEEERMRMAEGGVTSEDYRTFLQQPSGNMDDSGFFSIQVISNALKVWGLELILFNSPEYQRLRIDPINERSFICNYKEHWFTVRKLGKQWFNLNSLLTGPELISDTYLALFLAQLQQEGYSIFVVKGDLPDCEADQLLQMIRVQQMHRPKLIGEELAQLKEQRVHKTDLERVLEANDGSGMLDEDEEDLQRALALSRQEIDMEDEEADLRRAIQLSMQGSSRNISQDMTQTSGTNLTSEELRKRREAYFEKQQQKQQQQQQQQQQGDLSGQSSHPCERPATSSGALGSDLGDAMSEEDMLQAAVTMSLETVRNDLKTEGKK

Compound: O=C(CCl)N1CCc2ccccc2C(O)C1 (centres undefined)
- log2 ratio of Biotin-Ahx-Ub-VS probe labelling (ALG13): 0.0799
- log2 ratio of Biotin-Ahx-Ub-VS probe labelling (ATXN3): -0.585
- log2 ratio of Biotin-Ahx-Ub-VS probe labelling (BAP1): -0.705
- log2 ratio of Biotin-Ahx-Ub-VS probe labelling (EIF3F): -0.125
- log2 ratio of Biotin-Ahx-Ub-VS probe labelling (EIF3H): -0.359
- log2 ratio of Biotin-Ahx-Ub-VS probe labelling (FAM105A): -0.413
- log2 ratio of Biotin-Ahx-Ub-VS probe labelling (OTUB1): 0.0821
- log2 ratio of Biotin-Ahx-Ub-VS probe labelling (OTUD4): -0.69
- log2 ratio of Biotin-Ahx-Ub-VS probe labelling (OTUD5): -1.31 (active)
